Test results: PubChem BioAssay AID1159580 (chemical genetic matrix, 2015)
Screen size: about 5,500 compounds; about 2,000 (36%) were called active. Inconclusive results (about 18%) are left out. The list shows a part of the results. A number with no mark means an inactive call. Rule as the data show it: active = normalized growth mostly below about 0.91 (no sharp cut-off); inconclusive = no clear call, values can overlap the other calls; inactive = mostly above about 0.92.

Test: chemical genetic growth profiling, strain panel (AID 1159580);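 also: tested at 20 µM; growth read once vehicle control cultures reached saturation at 30 °C; 1 = growth at the plate median or of vehicle wells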
Settings: S. cerevisiae deletion strains, growth OD

O=C(/C=C/c1ccccc1)c1ccc(O[C@@H]2O[C@H](CO)[C@@H](O)[C@H](O)[C@H]2O)cc1O
normalized growth (locus YJR075W, strain HOC1, stronger effect = lower value): 0.913
normalized growth (locus YKL009W, strain mrt4, stronger effect = lower value): 0.906
normalized growth (locus YKL068W, stronger effect = lower value): 0.905 (active)
normalized growth (locus YKL085W, strain MDH1 (second series), stronger effect = lower value): 0.902 (active)
normalized growth (locus YKL085W, strain MDH1, stronger effect = lower value): 0.902 (active)
normalized growth (locus YKL160W, strain elf1, stronger effect = lower value): 0.911
normalized growth (locus YKL190W, strain CNB1, stronger effect = lower value): 0.934
normalized growth (locus YKR001C, strain vps1, stronger effect = lower value): 0.819 (active)
normalized growth (locus YKR026C, strain gcn3, stronger effect = lower value): 0.933
normalized growth (locus YKR091W, strain srl3, stronger effect = lower value): 0.938
normalized growth (locus YLL001W, strain dnm1, stronger effect = lower value): 0.896 (active)
normalized growth (locus YLL026W, stronger effect = lower value): 0.924 (active)
normalized growth (locus YLL041C, strain sdh2, stronger effect = lower value): 0.937
normalized growth (locus YLR027C, strain aat2, stronger effect = lower value): 0.937
normalized growth (locus YLR039C, strain RIC1, stronger effect = lower value): 0.918
normalized growth (locus YLR058C, strain SHM2, stronger effect = lower value): 0.93
normalized growth (locus YLR102C, strain apc9, stronger effect = lower value): 0.891 (active)
normalized growth (locus YLR113W, strain HOG1, stronger effect = lower value): 0.937
normalized growth (locus YLR221C, strain rsa3, stronger effect = lower value): 0.934
normalized growth (locus YLR258W, strain gsy2, stronger effect = lower value): 0.916
normalized growth (locus YLR262C, strain YPT6 (second series), stronger effect = lower value): 0.911
normalized growth (locus YLR262C, strain YPT6, stronger effect = lower value): 0.949
normalized growth (locus YLR268W, strain sec22, stronger effect = lower value): 0.88 (active)
normalized growth (locus YLR320W, strain mms22, stronger effect = lower value): 0.894
normalized growth (locus YLR330W, strain CHS5, stronger effect = lower value): 0.904 (active)
normalized growth (locus YLR342W, strain FKS1 (second series), stronger effect = lower value): 0.767 (active)
normalized growth (locus YLR342W, strain FKS1, stronger effect = lower value): 0.865 (active)
normalized growth (locus YLR357W, strain rsc2, stronger effect = lower value): 0.929
normalized growth (locus YLR370C, strain arc18, stronger effect = lower value): 0.91 (active)
normalized growth (locus YLR371W, strain rom2, stronger effect = lower value): 0.756 (active)
normalized growth (locus YLR384C, strain iki3, stronger effect = lower value): 0.907 (active)
normalized growth (locus YLR418C, strain cdc73, stronger effect = lower value): 0.739 (active)
normalized growth (locus YML016C, strain PPZ1, stronger effect = lower value): 0.909 (active)
normalized growth (locus YML032C, strain rad52, stronger effect = lower value): 0.916
normalized growth (locus YML120C, strain ndi1, stronger effect = lower value): 0.933
normalized growth (locus YML124C, strain tub3, stronger effect = lower value): 0.897 (active)
normalized growth (locus YMR058W, strain fet3, stronger effect = lower value): 0.931
normalized growth (locus YMR078C, strain ctf18, stronger effect = lower value): 0.9 (active)
normalized growth (locus YMR125W, strain sto1, stronger effect = lower value): 0.938
normalized growth (locus YMR129W, stronger effect = lower value): 0.91 (active)
normalized growth (locus YMR205C, strain PFK2, stronger effect = lower value): 0.922
normalized growth (locus YMR223W, strain ubp8, stronger effect = lower value): 0.877 (active)
normalized growth (locus YMR231W, strain pep5, stronger effect = lower value): 0.947
normalized growth (locus YMR307W, strain GAS1, stronger effect = lower value): 0.692
normalized growth (locus YNL067W, strain RPL9B, stronger effect = lower value): 0.945
normalized growth (locus YNL071W, strain lat1, stronger effect = lower value): 0.942
normalized growth (locus YNL183C, strain NPR1, stronger effect = lower value): 0.911
normalized growth (locus YNL209W, strain ssb2, stronger effect = lower value): 0.937
normalized growth (locus YNL233W, strain BNI4, stronger effect = lower value): 0.877
normalized growth (locus YNL248C, strain rpa49, stronger effect = lower value): 0.896
normalized growth (locus YNL250W, strain rad50, stronger effect = lower value): 0.892 (active)
normalized growth (locus YNL271C, strain bni1, stronger effect = lower value): 0.858 (active)
normalized growth (locus YNL298W, strain CLA4, stronger effect = lower value): 0.884 (active)
normalized growth (locus YNL307C, strain MCK1, stronger effect = lower value): 0.887 (active)
normalized growth (locus YNL322C, strain KRE1 (second series), stronger effect = lower value): 0.921
normalized growth (locus YNL322C, strain KRE1, stronger effect = lower value): 0.936
normalized growth (locus YNR049C, strain mso1, stronger effect = lower value): 0.919
normalized growth (locus YNR052C, strain pop2, stronger effect = lower value): 0.92
normalized growth (locus YOL006C, strain TOP1, stronger effect = lower value): 0.879
normalized growth (locus YOL012C, strain htz1): 1.32
normalized growth (locus YOL147C, strain pex11, stronger effect = lower value): 0.903 (active)
normalized growth (locus YOR001W, strain rrp6, stronger effect = lower value): 0.953
normalized growth (locus YOR061W, strain CKA2, stronger effect = lower value): 0.933
normalized growth (locus YOR069W, strain VPS5, stronger effect = lower value): 0.917 (active)
normalized growth (locus YOR070C, strain gyp1, stronger effect = lower value): 0.93
normalized growth (locus YOR080W, strain dia2, stronger effect = lower value): 0.948
normalized growth (locus YOR083W, strain WHI5, stronger effect = lower value): 0.859 (active)
normalized growth (locus YOR106W, strain vam3, stronger effect = lower value): 0.9
normalized growth (locus YOR136W, strain idh2, stronger effect = lower value): 0.912 (active)
normalized growth (locus YOR144C, strain elg1, stronger effect = lower value): 0.886 (active)
normalized growth (locus YOR184W, strain ser1, stronger effect = lower value): 0.864 (active)
normalized growth (locus YOR231W, strain MKK1, stronger effect = lower value): 0.952
normalized growth (locus YOR265W, strain rbl2, stronger effect = lower value): 0.926 (active)
normalized growth (locus YOR270C, strain vph1, stronger effect = lower value): 0.925
normalized growth (locus YOR290C, strain snf2, stronger effect = lower value): 0.941
normalized growth (locus YOR316C, strain cot1, stronger effect = lower value): 0.9 (active)
normalized growth (locus YPL051W, strain arl3, stronger effect = lower value): 0.931
normalized growth (locus YPL055C, strain LGE1, stronger effect = lower value): 0.901
normalized growth (locus YPL078C, strain atp4, stronger effect = lower value): 0.891 (active)
normalized growth (locus YPL106C, strain sse1, stronger effect = lower value): 0.811 (active)
normalized growth (locus YPL240C, strain hsp82, stronger effect = lower value): 0.932
normalized growth (locus YPL241C, strain CIN2, stronger effect = lower value): 0.916 (active)
normalized growth (locus YPL256C, strain CLN2, stronger effect = lower value): 0.889
normalized growth (locus YPR119W, strain clb2, stronger effect = lower value): 0.885 (active)
normalized growth (locus YPR141C, strain kar3, stronger effect = lower value): 0.877 (active)
normalized growth (locus YPR163C, strain tif3, stronger effect = lower value): 0.899 (active)
normalized growth (locus YPR167C, strain met16, stronger effect = lower value): 0.916 (active)
normalized growth (strain wtn01, stronger effect = lower value): 0.859 (active)
